Source: PubChem BioAssay AID1259339 (Broad Institute, 2017)
A number with no mark means an inactive call. Calls of active or inactive are those of the source.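 The calls were made as follows: active = fitted AC50 no higher than ten times the top tested dose (cut at about 90 µM in these data); inconclusive = flat curve with 30 to 70% signal loss, or bad fit; inactive = AC50 beyond ten times the top dose.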

assay: AlphaLISA signal interference compounds, dose response, artefact control, biochemical, TruHit kit (AID 1259339); conditions: TruHit alphaLISA kit signal interference counterscreen; series mostly up to 80 µM; activity change, negative = signal loss: at the top concentration

Compound | AC50 | activity change, negative = signal loss
Nc1c(C(=O)NCc2ccco2)c2nc3ccccc3nc2n1CCN1CCOCC1 | 56.6 µM (active) | 
O=C(NCCc1ccccc1)c1cc2cccnc2n(Cc2ccccc2)c1=O |  | -4.4%
O=C(NC1(C(F)(F)F)Oc2ccc(Cl)cc2O1)N1CCC2(CC1)OCCO2 (centres undefined) | > 160 µM | 
Cc1ccc(S(=O)(=O)Cc2ccc(C(=O)N3CCC4(CC3)OCCO4)o2)cc1 |  | -4.38%
